Several values for one entry are separate records, joined by “and”; a condition that tells them apart may be missing. Equal entries are not always repeated. Records with an inconclusive call do not appear. Where a call stands in place of a potency, no number is given. Activity calls are given as the source filed them. Unless noted, calls follow the shape of the dose curve; as a rule, active = well fitted curve in the direction sought with a large enough effect; inconclusive = small, poorly fitted or top-dose-only effect, or another doubt; inactive = no such curve, though single readings can be large; an effect the other way counts as inactive or inconclusive.
How the values were obtained:
[1] = Cell Viability - Jurkat (AID 426;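 active = dose-dependent loss of cell ATP signal giving a full or clear fitted curve, ranked by lower potency value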;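 also: potency is read from the fitted curve at half-maximal effect; cells exposed to compound for 40 hours at 37 °C before ATP read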); conditions: qHTS
In short: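 Cytotoxicity taken as drop in cellular ATP (CellTiter-Glo luminescence, 20 min room temperature) after 40 hr, 37C treatment of 5000 Jurkat Clone E6-1 cells per well; concentration-response fitted with Hill equation for AC50.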

[2] = biological target: Mitogen-activated protein kinase 10 (Mus musculus) (UniProt Q61831); experiment: JNK3 AlphaScreen Assay (AID 530; active = well fitted curve in either direction with a large enough effect, not every such curve was filed as active;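 also: kinase came from lysate of stimulated human HepG2 cells; signal reports phosphorylation of biotinylated GST-cJun 1-79 at Ser73 with 10 µM ATP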); conditions: JNK3 lysate, c-Jun phosphorylation; series mostly up to 11.4 µM
In short: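 Activity was read by AlphaScreen after JNK3-containing HepG2 lysate (cytokine pre-activated) phosphorylated biotinylated GST-cJun with 10 uM ATP at room temperature. Phospho-Ser73 cJun antibody with Protein-A acceptor beads provided detection.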

[3] = Cell Viability - H-4-II-E (AID 543); conditions: H-4-II-E rat hepatoma viability; series mostly up to 92.2 µM;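 also: cells exposed to compound for 40 hours; nearly all actives have a fitted effect of over 35% in size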
In short: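 CellTiter-Glo luminescence (intracellular ATP) measured after 40 h compound exposure at 37 °C in H-4-II-E rat hepatoma cells seeded at 1500/well. Values are AC50s fitted with the standard Hill equation.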

[4] = Cell Viability - LYMP2-001 (AID 921); conditions: LYMP2-001 lymphoblastoid cell viability; series mostly up to 92.2 µM; also: nearly all actives have a fitted effect of over 70% in size
In short: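 qHTS, 1536-well; lymphoblastoid cells, 24 hr compound, 37 C; ATP by CellTiter-Glo, 30 min RT; luminescence; Hill-fit AC50.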

[5] = Cell Viability - LYMP2-004 (AID 966); conditions: LYMP2-004 lymphoblastoid cell viability, qHTS; series mostly up to 92.2 µM; also: nearly all actives have a fitted effect of over 65% in size
In short: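 AC50 values come from Hill modelling of concentration-dependent loss of intracellular ATP, measured by CellTiter-Glo luminescence. Human LYMP2-004 lymphoblastoid cells (2500/well) were exposed to compound for 24 h at 37 C.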

[6] = Cell Viability - LYMP2-011 (AID 969); conditions: LYMP2-011 lymphoblastoid cells viability; series mostly up to 92.2 µM; also: nearly all actives have a fitted effect of over 60% in size
In short: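 Cytotoxicity qHTS with ATP content as read-out: lymphoblastoid cells (2500/well) exposed to compound for 24 h at 37 C, then luciferase luminescence measured. Concentration-response data fitted with the standard Hill equation to give AC50.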

[7] = Cell Viability - LYMP2-007 (AID 979); conditions: LYMP2-007 lymphoblastoid cell viability; series mostly up to 92.2 µM;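 also: cells exposed to compound for 24 h before reading; nearly all actives have a fitted effect of over 60% in size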
In short: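 AC50 values come from Hill-equation fits of luminescent intracellular ATP (CellTiter-Glo, 30 min, room temperature) following 24 h compound exposure at 37 C. Cells: LYMP2-007 lymphoblastoid line, 2500 per well, in complete culture medium.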

[8] = qHTS assay for small molecule antagonists of peroxisome proliferator-activated receptor delta signaling (AID 588535); conditions: HEK293T PPARd-UAS-bla, beta-lactamase FRET ratio, 18 h; 460 nm channel;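 also: cells co-treated with a PPAR-delta agonist as stimulator during compound exposure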
In short: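 Fluorescence from CCF4-loaded GeneBLAzer PPAR-delta-UAS-bla HEK293T cells (2 hrs RT loading) quantified reporter inhibition after an 18 hr, 37 C compound exposure across a titration.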

[9] = biological target: Peroxisome proliferator-activated receptor gamma (Homo sapiens) (UniProt P37231); experiment: qHTS assay for small molecule agonists of peroxisome proliferator-activated receptor gamma signaling (AID 588536; active = well fitted curve in the direction sought with a large enough effect in the signal ratio, with a control signal flat, not every such curve was filed as active; the % refers to the signal ratio); conditions: HEK293 PPARg-UAS-bla, beta-lactamase ratio, 16 h, percent of rosiglitazone response, DMSO as zero; series mostly up to 76.7 µM
In short: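 Cells were plated and held 6–6.5 h at 37 C, then compounds were added as a titration series. After a further 16 h, CCF4 dye was loaded for 2 h at room temperature and emission at 460/530 nm recorded.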

[10] = biological target: Peroxisome proliferator-activated receptor gamma (Homo sapiens) (UniProt P37231); experiment: qHTS assay for small molecule antagonists of peroxisome proliferator-activated receptor gamma signaling (AID 588537; active = well fitted inhibition curve with a large enough effect in the signal ratio, with a control signal flat, not every such curve was filed as active; the % refers to the signal ratio;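 also: reporter cells co-stimulated with 50 nM rosiglitazone agonist during compound treatment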); conditions: HEK293 PPARg-UAS-bla, beta-lactamase ratio, antagonist mode; series mostly up to 76.8 µM
In short: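 Fluorescence at 460 and 530 nm (405 nm excitation) reported beta-lactamase cleavage of CCF4 after 2 h room-temperature loading. HEK293 reporter cells in 1% charcoal/dextran-treated FBS had received compound and rosiglitazone for 16 h.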

[11] = qHTS assay for small molecule activators of the p53 signaling pathway (AID 651743; active = well fitted activation curve with a large enough effect in the signal ratio, not every such curve was filed as active; the % refers to the signal ratio); conditions: HCT-116 p53RE-bla, beta-lactamase FRET ratio, 16 h; activation: stronger effect = higher value
In short: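 Following 16 hours of compound exposure at 37 C, HCT-116 cells bearing the p53RE-bla reporter were loaded with LiveBLAzer B/G FRET substrate for 2 hours at room temperature and fluorescence intensity was recorded.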

[12] = biological target: Tumor necrosis factor (Homo sapiens) (UniProt P01375); experiment: qHTS assay to identify small molecules that stimulate Tumor Necrosis Factor-alpha (TNF-alpha) secretion (AID 651757; active = well fitted curve in the direction sought with a large enough effect in the signal ratio; the % refers to the signal ratio); conditions: Human cells, HTRF 665/615 ratio; series mostly up to 92.2 µM
In short: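 Secreted TNF-alpha quantified by TR-FRET sandwich of two labeled anti-TNF-alpha antibodies, incubated 3 hr at room temperature. Preceded by 17 hr, 37 C compound treatment of THP-1 cells at 3000 cells/well.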

[13] = qHTS assay for small molecule agonists of the antioxidant response element (ARE) signaling pathway measured by Nrf2-dependant transcriptional activity (AID 720636; active = well fitted curve in the direction sought with a large enough effect in the repeat runs; an effect the other way counts as inactive or inconclusive); conditions: ARE-luc HepG2, Nrf2 luciferase reporter, 16 h; series mostly up to 92.4 µM
In short: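 Nrf2-dependent transcription read as ONE-Glo luciferase signal from ARE-luc HepG2 reporter cells after 16 hr compound treatment at 37 C, 5% CO2, in assay medium with 1% dialyzed FBS.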

[14] = Cell Viability - SH-SY5Y (AID 544); conditions: SH-SY5Y neuroblastoma cell viability; viability change, negative = cytotoxic: at 92.2 µM (top of the series);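 also: cells exposed to compound for 40 hours; nearly all actives have a fitted effect of over 55% in size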
In short: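 Cytotoxicity measured via ATP-dependent luciferase luminescence (CellTiter-Glo) following 40 h, 37 °C exposure of 1500 SH-SY5Y cells per well. Concentration-response data were fitted with the standard Hill equation to give AC50.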

[15] = biological target: Bile acid receptor (Homo sapiens) (UniProt Q96RI1); experiment: qHTS assay for small molecule antagonists of farnesoid X receptor signaling (AID 588526; calls by dose curve); conditions: HEK293T FXR-UAS-bla, beta-lactamase ratio, antagonist mode; series mostly up to 76.7 µM
In short: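 Antagonist mode: titrated compounds tested against chenodeoxycholic acid stimulation (normalized to 50 uM CDCA and DMSO) in GeneBLAzer HEK293T cells for 16 h. Beta-lactamase read by CCF4 fluorescence; IC50 from Hill fits.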

[16] = biological target: Retinoic acid receptor RXR-alpha (Homo sapiens) (UniProt P19793); experiment: qHTS assay for small molecule agonists of retinoid X receptor alpha signaling (AID 588544; calls by dose curve; also: potency is read from the fitted curve at half-maximal effect); conditions: HEK293T RXRa-UAS-bla, beta-lactamase reporter, 18 h; series mostly up to 76.7 µM
[17] = qHTS assay to identify small molecules that stimulate interleukin-8 (IL-8) secretion (AID 651758; active = well fitted activation curve with a large enough effect in the signal ratio; the % refers to the signal ratio; also: potency is read from the fitted curve at half-maximal effect); conditions: HTRF ratio (665/615); series mostly up to 92.2 µM
In short: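 Compounds are added to THP-1 cells (2000 per well) and left 16 hrs at 37 C. A labeled anti-IL-8 antibody pair is then added, and IL-8 secretion is measured by time-resolved FRET after 1-3 hrs at room temperature.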

[18] = Cell Viability - N2a (AID 540); conditions: N2a mouse neuroblastoma cell viability; activity change, negative = cytotoxicity: at 92.2 µM (top of the series); also: nearly all actives have a fitted effect of over 45% in size
In short: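 CellTiter-Glo ATP luminescence, read 20 min after reagent at room temperature, reported viability following 40 h compound treatment at 37 °C. N2a mouse neuroblastoma cells seeded 1500/well; Hill equation gave AC50.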

[19] = Cell Viability - LYMP2-008 (AID 980); conditions: LYMP2-008 lymphoblastoid cell viability, qHTS; series mostly up to 92.2 µM; also: nearly all actives have a fitted effect of over 60% in size
In short: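 Cytotoxicity determined from ATP-dependent luciferase luminescence (CellTiter-Glo) following 24 h compound exposure of human lymphoblastoid LYMP2-008 cells at 37 C. Concentration-response data fitted to the Hill equation to give AC50.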

[20] = biological target: Vitamin D3 receptor (Homo sapiens) (UniProt P11473); experiment: qHTS assay for small molecule agonists of vitamin D receptor signaling (AID 588543; calls by dose curve); conditions: HEK293T VDR-UAS-bla, beta-lactamase ratio, 16 h; series mostly up to 76.8 µM
In short: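 qHTS in agonist mode: compound titrations stimulate a VDR-driven β-lactamase reporter in HEK293T cells over 16 h at 37 °C. Response normalized to 50 nM 1α,25-dihydroxyvitamin D3 = 100%, DMSO = 0%; Hill fitting gives EC50 and maximal response.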

Sequence of Retinoic acid receptor RXR-alpha (Homo sapiens) (P19793 whole entry, looked up): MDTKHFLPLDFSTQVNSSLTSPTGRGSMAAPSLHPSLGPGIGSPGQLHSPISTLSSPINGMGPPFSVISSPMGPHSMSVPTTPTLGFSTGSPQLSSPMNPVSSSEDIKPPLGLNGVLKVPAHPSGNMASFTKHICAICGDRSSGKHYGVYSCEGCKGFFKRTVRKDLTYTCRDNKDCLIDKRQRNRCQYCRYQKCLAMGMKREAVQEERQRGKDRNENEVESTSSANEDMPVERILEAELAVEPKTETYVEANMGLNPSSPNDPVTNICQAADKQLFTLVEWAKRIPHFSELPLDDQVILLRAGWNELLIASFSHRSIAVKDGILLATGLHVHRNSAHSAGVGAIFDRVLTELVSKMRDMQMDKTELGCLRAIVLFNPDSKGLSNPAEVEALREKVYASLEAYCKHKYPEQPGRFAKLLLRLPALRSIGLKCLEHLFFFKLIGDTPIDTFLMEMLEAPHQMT
Sequence of Tumor necrosis factor (Homo sapiens) (P01375 whole entry, looked up): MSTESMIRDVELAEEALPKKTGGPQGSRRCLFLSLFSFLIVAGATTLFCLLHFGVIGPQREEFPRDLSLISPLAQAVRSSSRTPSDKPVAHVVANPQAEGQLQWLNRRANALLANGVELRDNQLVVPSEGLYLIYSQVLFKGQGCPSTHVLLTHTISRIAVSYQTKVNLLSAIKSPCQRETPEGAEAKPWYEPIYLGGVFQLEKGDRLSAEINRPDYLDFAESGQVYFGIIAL
Sequence of Bile acid receptor (Homo sapiens) (Q96RI1 whole entry, looked up): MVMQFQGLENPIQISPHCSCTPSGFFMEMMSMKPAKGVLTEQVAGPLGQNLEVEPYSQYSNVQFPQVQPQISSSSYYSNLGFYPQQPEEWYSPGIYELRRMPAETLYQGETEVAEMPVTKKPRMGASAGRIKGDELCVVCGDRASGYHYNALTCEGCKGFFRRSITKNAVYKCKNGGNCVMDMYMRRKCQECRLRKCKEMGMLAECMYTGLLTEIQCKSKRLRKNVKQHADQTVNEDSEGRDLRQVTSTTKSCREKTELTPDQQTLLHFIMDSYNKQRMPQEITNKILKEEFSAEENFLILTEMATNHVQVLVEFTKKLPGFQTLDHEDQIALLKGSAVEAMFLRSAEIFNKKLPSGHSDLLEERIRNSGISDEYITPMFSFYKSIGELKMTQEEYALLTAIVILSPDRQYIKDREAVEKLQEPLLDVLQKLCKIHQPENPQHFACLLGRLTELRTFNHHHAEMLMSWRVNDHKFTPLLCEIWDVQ
Sequence of Peroxisome proliferator-activated receptor gamma (Homo sapiens) (P37231 whole entry, looked up): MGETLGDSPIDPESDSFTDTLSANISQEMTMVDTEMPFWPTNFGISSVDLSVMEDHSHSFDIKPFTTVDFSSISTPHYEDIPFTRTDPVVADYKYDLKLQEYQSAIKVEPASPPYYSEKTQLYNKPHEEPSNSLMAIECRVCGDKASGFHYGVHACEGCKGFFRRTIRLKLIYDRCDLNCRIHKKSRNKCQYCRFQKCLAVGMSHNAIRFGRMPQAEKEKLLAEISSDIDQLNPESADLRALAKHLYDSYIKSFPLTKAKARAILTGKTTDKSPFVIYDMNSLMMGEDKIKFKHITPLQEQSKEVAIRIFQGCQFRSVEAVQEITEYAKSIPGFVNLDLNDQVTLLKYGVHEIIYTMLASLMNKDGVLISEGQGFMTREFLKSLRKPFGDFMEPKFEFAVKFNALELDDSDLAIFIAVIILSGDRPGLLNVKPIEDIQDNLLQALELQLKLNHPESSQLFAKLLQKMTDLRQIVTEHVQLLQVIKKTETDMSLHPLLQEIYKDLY
Sequence of Vitamin D3 receptor (Homo sapiens) (P11473 whole entry, looked up): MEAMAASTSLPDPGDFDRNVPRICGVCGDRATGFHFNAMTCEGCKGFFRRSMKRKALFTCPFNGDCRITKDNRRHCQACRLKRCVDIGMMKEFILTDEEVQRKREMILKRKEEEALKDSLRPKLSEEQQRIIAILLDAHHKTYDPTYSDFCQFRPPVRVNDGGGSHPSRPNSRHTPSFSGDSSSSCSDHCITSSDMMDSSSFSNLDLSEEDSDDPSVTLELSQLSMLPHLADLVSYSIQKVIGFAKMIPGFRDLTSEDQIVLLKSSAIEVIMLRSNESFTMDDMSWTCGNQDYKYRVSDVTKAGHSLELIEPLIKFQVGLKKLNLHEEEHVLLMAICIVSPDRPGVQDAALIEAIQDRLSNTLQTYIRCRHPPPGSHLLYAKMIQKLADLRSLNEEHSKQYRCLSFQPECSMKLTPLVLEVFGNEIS

SMILES	Potency [1]	Potency [2]	Potency [3]	Potency [4]	Potency [5]	Potency [6]	Potency [7]	max response [8]	outcome [9]	Potency [10]	activation [11]	Potency [12]	Potency [13]	Potency [14]	Potency [15]	Potency [16]	Potency [17]	activity change, negative = cytotoxicity [18]	Potency [19]	Potency [20]
OCC(CBr)(CBr)CBr	> 92 µM (inactive)	inactive	inactive	inactive	inactive	inactive	inactive	9.08%	inactive	inactive	0.524% (inactive)	inactive	inactive							
CCCCCCCCOc1ccc(C(=O)O)cc1	> 92 µM (inactive)		inactive			inactive					4.64% (inactive)		inactive	inactive	inactive	39.8 µM (active)	66.8 µM (active)			
CC(=O)OCc1ccc2c(c1)OCO2	> 92 µM (inactive)	inactive	inactive	inactive	inactive	inactive	inactive				-2.61% (inactive)				inactive		inactive	-15.3% (inactive)		
C=Cc1cccc(C)c1	> 92 µM (inactive)		inactive	inactive	inactive		inactive	-23.4%		inactive	-1.54% (inactive)	inactive	inactive	inactive		inactive	inactive	-2.59% (inactive)		
C=CC1CO1 (stereo not drawn)	> 92 µM (inactive)		inactive	inactive			inactive			inactive	-3.74% (inactive)			inactive		inactive			inactive	
Cc1ccc(C(=O)O)cc1[N+](=O)[O-]	> 92 µM (inactive)			inactive			inactive			inactive			inactive	inactive					inactive	
c1ccc2c(c1)ccc1ccccc12	> 92 µM (inactive)		inactive	inactive	inactive	inactive	inactive	-5.89%	inactive	inactive					inactive	inactive		-13.8% (inactive)		
c1ccc(CSCc2ccccc2)cc1	> 92 µM (inactive)		inactive	inactive	inactive		inactive	13.7%	inactive	inactive		inactive	inactive			inactive		-17.4% (inactive)	inactive	inactive
CC(=O)OC(C(=O)c1ccccc1)c1ccccc1 (stereo not drawn)	> 92 µM (inactive)		inactive	inactive	inactive		inactive		inactive	inactive	-2.72% (inactive)	inactive	inactive	inactive	inactive		inactive		inactive	
CCCCCCCCC1CO1 (stereo not drawn)	> 92 µM (inactive)		inactive		inactive	inactive		-10.9%	inactive	inactive	-2.83% (inactive)	inactive	inactive		inactive	inactive		-1.38% (inactive)		inactive
CCCCC(CC)COCCCN (stereo not drawn)	> 92 µM (inactive)	inactive		inactive	inactive		inactive	8.44%				inactive			inactive				inactive	
CN(C)c1ccc(Cc2ccc(N(C)C)cc2)cc1	> 92 µM (inactive)			inactive		inactive	inactive	11.4% and 3.82%	inactive	inactive			inactive	inactive	inactive				inactive	inactive
Oc1ccc2c(c1)OCO2	> 92 µM (inactive)	inactive	inactive	inactive		inactive	inactive				4.65% (inactive)	inactive	inactive				inactive			
NC(=O)c1ccc([N+](=O)[O-])cc1	> 92 µM (inactive)			inactive			inactive	16.9%	inactive			inactive	inactive			inactive		4.68% (inactive)	inactive	inactive
Nc1ccc(N=Nc2ccccc2)c(N)c1	> 92 µM (inactive)			inactive	inactive		inactive			inactive	-4.52% (inactive)									
Brc1ccc(-c2ccccc2)cc1	> 92 µM (inactive)		inactive	inactive	inactive	inactive	inactive					inactive	inactive			inactive		-19.3% (inactive)	inactive	inactive
CC(C)S	> 92 µM (inactive)			inactive			inactive	-7.04%	inactive	inactive		inactive	inactive			inactive		-5.34% (inactive)	inactive	inactive
Oc1c(Cl)cc(Cl)c(Cl)c1Cl	57 µM (active)	inactive	inactive		inactive	inactive		22.5%					inactive		inactive					inactive
Brc1cc(Br)c(Oc2cc(Br)c(Br)cc2Br)cc1Br				inactive		inactive						inactive		inactive					inactive	
C=C(C#N)C(=O)OCC		inactive		inactive		inactive	inactive	-32.1%			2.02% (inactive)		inactive	inactive				-3.66% (inactive)	inactive	
CCCCC(CC)COC(=O)COc1ccc(Cl)cc1Cl (stereo not drawn)			inactive	inactive	inactive	inactive	inactive		inactive					inactive				1.51% (inactive)	inactive	inactive

Source: PubChem BioAssay (NCATS)
